Targets include RELARELA (p65 homodimer) (Homo sapiens, UniProt Q04206 1-307); p50p50 homodimer (Homo sapiens, UniProt P19838 7-356); RELB subunit;p50 subunit (Homo sapiens;Homo sapiens, UniProt Q01201;P19838 120-401;7-356).
Assay in all cases: protein binding microarray; high values mean tight binding
Common to all, as to conditions: dsDNA, one strand shown

A further assay addresses T1, p52p52 homodimer (Homo sapiens, UniProt Q00653 4-332).
T1 sequence: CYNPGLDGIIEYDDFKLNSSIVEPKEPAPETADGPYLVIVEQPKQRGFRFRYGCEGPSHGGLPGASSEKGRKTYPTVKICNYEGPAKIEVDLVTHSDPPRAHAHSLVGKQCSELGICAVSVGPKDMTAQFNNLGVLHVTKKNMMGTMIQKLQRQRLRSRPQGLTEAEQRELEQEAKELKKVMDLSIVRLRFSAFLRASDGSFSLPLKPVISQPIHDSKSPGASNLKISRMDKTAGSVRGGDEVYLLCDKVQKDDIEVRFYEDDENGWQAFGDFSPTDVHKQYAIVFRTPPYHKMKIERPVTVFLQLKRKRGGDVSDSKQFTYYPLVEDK

Assay [1] concerns the target RELA (p65) subunit of heterodimer;p50 subunit (Homo sapiens;Homo sapiens, UniProt Q04206;P19838 1-307;7-356).
Assay [2] deals with RELA (p65) subunit of heterodimer;p52 subunit (Homo sapiens;Homo sapiens, UniProt Q04206;Q00653 1-307;4-332).
In the next assay the target is T2, RELB subunit;p52 subunit (Homo sapiens;Homo sapiens, UniProt Q01201;Q00653 120-401;4-332).
T2 sequence 1: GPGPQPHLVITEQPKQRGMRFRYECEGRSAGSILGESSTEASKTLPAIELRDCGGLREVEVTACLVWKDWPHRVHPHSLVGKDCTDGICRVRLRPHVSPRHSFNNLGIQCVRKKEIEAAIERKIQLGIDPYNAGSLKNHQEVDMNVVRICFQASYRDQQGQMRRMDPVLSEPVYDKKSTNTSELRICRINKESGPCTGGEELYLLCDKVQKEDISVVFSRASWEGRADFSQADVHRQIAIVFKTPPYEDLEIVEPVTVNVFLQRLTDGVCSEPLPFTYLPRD
T2 sequence 2: T1 sequence

Assay [3] deals with C-Rel subunit;p50 subunit (Homo sapiens;Homo sapiens, UniProt Q04864;P19838 1-285;7-356).
The target of assay [4] is T3, C-Rel subunit;p52 subunit (Homo sapiens;Homo sapiens, UniProt Q04864;Q00653 1-285;4-332).
T3 sequence 1: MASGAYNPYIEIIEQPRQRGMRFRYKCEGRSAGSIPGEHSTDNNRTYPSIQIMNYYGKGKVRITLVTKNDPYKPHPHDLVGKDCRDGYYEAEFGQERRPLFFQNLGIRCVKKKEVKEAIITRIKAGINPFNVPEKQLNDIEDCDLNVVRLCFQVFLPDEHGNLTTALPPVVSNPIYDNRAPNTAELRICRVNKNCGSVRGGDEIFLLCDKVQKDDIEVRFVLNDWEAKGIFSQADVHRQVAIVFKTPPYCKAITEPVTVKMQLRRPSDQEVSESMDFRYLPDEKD
T3 sequence 2: T1 sequence

RELARELA (p65 homodimer), sequence (Q04206 1-307): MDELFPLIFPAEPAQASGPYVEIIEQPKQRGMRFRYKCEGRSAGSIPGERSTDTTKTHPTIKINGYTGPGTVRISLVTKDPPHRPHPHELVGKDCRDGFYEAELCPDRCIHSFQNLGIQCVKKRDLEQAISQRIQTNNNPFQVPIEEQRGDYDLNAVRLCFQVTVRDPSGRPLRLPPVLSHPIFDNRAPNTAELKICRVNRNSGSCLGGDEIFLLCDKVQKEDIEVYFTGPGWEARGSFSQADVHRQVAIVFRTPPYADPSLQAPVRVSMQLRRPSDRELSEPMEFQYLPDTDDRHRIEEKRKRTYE
RELA (p65) subunit of heterodimer;p50 subunit, sequence (Q04206 1-307, chain 1 of 2): as the sequence (Q04206 1-307) above
RELA (p65) subunit of heterodimer;p50 subunit, sequence (P19838 7-356, chain 2 of 2): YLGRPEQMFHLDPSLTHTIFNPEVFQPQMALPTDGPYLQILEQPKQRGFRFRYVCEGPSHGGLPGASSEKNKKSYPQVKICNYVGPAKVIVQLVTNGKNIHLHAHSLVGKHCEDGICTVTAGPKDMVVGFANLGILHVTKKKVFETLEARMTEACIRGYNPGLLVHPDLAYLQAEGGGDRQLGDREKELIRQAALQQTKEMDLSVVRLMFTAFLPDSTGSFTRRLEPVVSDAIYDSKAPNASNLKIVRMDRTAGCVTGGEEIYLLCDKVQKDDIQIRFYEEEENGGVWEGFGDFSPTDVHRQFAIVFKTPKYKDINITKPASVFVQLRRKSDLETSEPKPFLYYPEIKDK
p50p50 homodimer, sequence (P19838 7-356): as the sequence (P19838 7-356, chain 2 of 2) above

For the sequence GAAAACGTCCT, the binding signal with RELARELA (p65 homodimer) was -0.176 z-score; in the assay with p50p50 homodimer, -1.26 z-score; with p52p52 homodimer it was -0.536 z-score; in assay [1], -0.838 z-score; in assay [2], -0.654 z-score; with RELB subunit;p50 subunit it was -0.872 z-score. For the same sequence, the binding signal in the assay with RELB subunit;p52 subunit was -0.687 z-score; in assay [3], -0.823 z-score; in [4] it was -0.648 z-score.

As to AGAAGCATCCC, the binding signal with RELARELA (p65 homodimer) was -0.382 z-score; with p50p50 homodimer, -1.4 z-score; in the assay with p52p52 homodimer, -0.607 z-score; in assay [1], -0.83 z-score; in assay [2], -0.795 z-score; with RELB subunit;p50 subunit, -0.706 z-score. In addition, the binding signal in the assay with RELB subunit;p52 subunit is -0.776 z-score; in assay [3], -1.06 z-score; in assay [4], -0.81 z-score.

Take GAAAGTGTCCT: the binding signal in the assay with RELARELA (p65 homodimer) is 0.0215 z-score; with p50p50 homodimer, -1.58 z-score; with p52p52 homodimer, -0.464 z-score; in assay [1], -0.843 z-score; in assay [2], -0.45 z-score; with RELB subunit;p50 subunit, -0.858 z-score. Also, the binding signal in the assay with RELB subunit;p52 subunit was -0.525 z-score; in assay [3], -0.958 z-score; in assay [4], -0.375 z-score.

Consider CGATGTCTCCT, for which the binding signal in the assay with RELARELA (p65 homodimer) was -0.49 z-score; with p50p50 homodimer, -1.36 z-score; with p52p52 homodimer, -0.736 z-score; in [1], -0.843 z-score; in assay [2] it was -0.849 z-score; with RELB subunit;p50 subunit it was -1.04 z-score. Moreover, the binding signal with RELB subunit;p52 subunit is -0.858 z-score; in assay [3] it was -1.52 z-score; in [4] it was -0.895 z-score.

For the sequence GAGGTGACCCC, the binding signal with RELARELA (p65 homodimer) was -0.476 z-score; with p50p50 homodimer it was -0.386 z-score; with p52p52 homodimer, -0.328 z-score; in [1], -0.534 z-score; in [2], -0.428 z-score; with RELB subunit;p50 subunit, -0.385 z-score. In addition, the binding signal is -0.19 z-score with RELB subunit;p52 subunit, -0.788 z-score in assay [3] and -0.26 z-score in assay [4].

As to CGGGTCGTCCT, the binding signal was -0.683 z-score in the assay with RELARELA (p65 homodimer); -1.36 z-score in the assay with p50p50 homodimer; -0.504 z-score with p52p52 homodimer; -0.972 z-score in [1]; -0.834 z-score in [2]; -0.864 z-score with RELB subunit;p50 subunit. Besides, the binding signal with RELB subunit;p52 subunit is -0.859 z-score; in assay [3], -1.15 z-score; in [4], -0.64 z-score.

Regarding CAGGGGACCCT, the binding signal with RELARELA (p65 homodimer) is -0.887 z-score; in the assay with p50p50 homodimer it was 0.487 z-score; in the assay with p52p52 homodimer, 0.583 z-score; in assay [1], 0.0452 z-score; in [2], 0.384 z-score; in the assay with RELB subunit;p50 subunit, 0.29 z-score. Besides, the binding signal with RELB subunit;p52 subunit is 0.53 z-score; in assay [3], -0.293 z-score; in [4] it was -0.0494 z-score.

For CGGGAACTCCT, the binding signal was 1.67 z-score with RELARELA (p65 homodimer); 0.314 z-score in the assay with p50p50 homodimer; 0.181 z-score with p52p52 homodimer; 0.357 z-score in assay [1]; 0.17 z-score in assay [2]; -0.0239 z-score with RELB subunit;p50 subunit. The binding signal was 0.0296 z-score with RELB subunit;p52 subunit, 0.188 z-score in assay [3] and 0.424 z-score in assay [4].

GAATTCGCCCT: the binding signal is 0.00849 z-score with RELARELA (p65 homodimer); -0.928 z-score in the assay with p50p50 homodimer; -0.505 z-score with p52p52 homodimer; -0.461 z-score in assay [1]; -0.517 z-score in assay [2]; -0.698 z-score with RELB subunit;p50 subunit. In addition, the binding signal with RELB subunit;p52 subunit is -0.722 z-score; in assay [3], -0.531 z-score; in [4], -0.36 z-score.

With GGATAGGTCCC, the binding signal is -0.076 z-score in the assay with RELARELA (p65 homodimer); -0.336 z-score in the assay with p50p50 homodimer; 0.0228 z-score in the assay with p52p52 homodimer; -0.276 z-score in assay [1]; -0.141 z-score in assay [2]; -0.137 z-score with RELB subunit;p50 subunit. In addition, the binding signal was -0.101 z-score with RELB subunit;p52 subunit, -0.467 z-score in assay [3] and -0.334 z-score in assay [4].

In the case of CGGAGCGCCCT, the binding signal in the assay with RELARELA (p65 homodimer) is -0.577 z-score; in the assay with p50p50 homodimer it was -1.84 z-score; with p52p52 homodimer, -0.701 z-score; in [1], -0.94 z-score; in assay [2], -0.911 z-score; with RELB subunit;p50 subunit it was -1.13 z-score. Further, the figures for the binding signal (with RELB subunit;p52 subunit; in assay [3]; in assay [4]) were -0.954 z-score, -1.21 z-score and -1.01 z-score, respectively.

AGGATTGTCCT: the binding signal with RELARELA (p65 homodimer) is 0.256 z-score; with p50p50 homodimer, -1.5 z-score; in the assay with p52p52 homodimer it was -0.541 z-score; in assay [1], -0.736 z-score; in assay [2], -0.766 z-score; with RELB subunit;p50 subunit, -0.86 z-score. Besides, the binding signal was -0.821 z-score with RELB subunit;p52 subunit, -1.01 z-score in [3] and -0.483 z-score in [4].

On to CAGTTTGCCCC, for which the binding signal with RELARELA (p65 homodimer) stood at 1.6 z-score; in the assay with p50p50 homodimer it was 0.492 z-score; with p52p52 homodimer it was 0.189 z-score; in assay [1] it was 1.17 z-score; in [2] it was 0.571 z-score; with RELB subunit;p50 subunit, 0.532 z-score. In addition, the binding signal was found to be 0.563 z-score with RELB subunit;p52 subunit, 1.5 z-score in assay [3] and 0.899 z-score in assay [4].

As to CAGGTGTTCCC, the binding signal with RELARELA (p65 homodimer) is 0.518 z-score; with p50p50 homodimer it was 0.0166 z-score; with p52p52 homodimer, 0.0698 z-score; in [1] it was -0.00537 z-score; in assay [2] it was 0.153 z-score; with RELB subunit;p50 subunit it was -0.0984 z-score. In addition, the binding signal in the assay with RELB subunit;p52 subunit was -0.0353 z-score; in [3], 0.188 z-score; in assay [4], 0.359 z-score.

Regarding GAATAAGTCCC, the binding signal in the assay with RELARELA (p65 homodimer) worked out at 0.563 z-score; in the assay with p50p50 homodimer it was 1.13 z-score; with p52p52 homodimer it was 0.974 z-score; in assay [1], 1.43 z-score; in assay [2] it was 0.993 z-score; with RELB subunit;p50 subunit it was 1.38 z-score. For the same sequence, the values for the binding signal (with RELB subunit;p52 subunit; in assay [3]; in assay [4]) were 1.13 z-score, 1.03 z-score and 0.676 z-score, respectively.

These data come from article PMC3218832.
